# From PubChem BioAssay AID2763 (National Center for Advancing Translational Sciences (NCATS), 2010)
# Inconclusive results are not listed. Unmarked numbers belong to inactive results. Activity calls are given as the source filed them. The call rests on the fitted dose curve; in most records, active means well fitted inhibition curve with a large enough effect; inconclusive means small, poorly fitted or top-dose-only effect, or effect the other way; inactive means no such curve, though single readings can be large or run the other way.
# Test: Concentration response confirmation VP16 counterscreen for inhibitors of ROR gamma transcriptional activity; further: nearly all actives have a fitted effect of over 70% in size
# Conditions: Drosophila S2 Gal4-VP16 UAS-luciferase, luminescence, 20 h; series mostly up to 46.1 µM; activity change, negative = inhibition: at the top concentration
# In short: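 Luciferase counterscreen: UAS-driven Photinus reporter in S2 cells expressing copper-inducible Gal4-VP16 fusion, 600 cells/well. Induced with copper sulfate (700 uM final) 1 hr after compound, incubated 20 hr at ambient temperature before luminescence detection.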
# On the % scale 0 is the no-effect control and ±100 the full control effect; potency means the concentration at half of the fitted maximal effect.
SMILES,"activity change, negative = inhibition",Potency
CN(C)S(=O)(=O)c1ccc(NC(=O)/C=C/c2ccccc2Cl)cc1,-7.71%,–
CCOc1ccc(C(=O)Nc2nc3ccccc3[nH]2)cc1OCC,–,12.5 µM (active)
COc1ccc(C(=O)Nc2cc(-c3ccc(C)cc3)no2)cc1,-17.6%,–
COc1ccc(-c2nnc(-c3ccc(N(C)C)cc3)o2)cc1,-19.3%,–
S=c1[nH]nc(-c2ccc(Cl)cc2Cl)n1-c1ccc2c(c1)OCCO2,0.595%,–
O=C(NC(=S)Nc1nc(-c2ccccc2)cs1)c1cccnc1,16.5%,–
O=C(CSCCO)Nc1ccc(C2CCCCC2)cc1,–,9.96 µM (active)
C=CCNc1nc(Nc2ccc([N+](=O)[O-])cc2)nc(N2CCCC2)n1,–,19.9 µM (active)
COc1cccc(-c2cc(C(=O)N3CCc4ccccc4C3)[nH]n2)c1,-10.7%,–
CCOc1ncccc1C(=O)OCC(=O)Nc1ccc(-c2nc3ccc(C)cc3s2)cc1,–,3.53 µM (active)
COc1ccc(C(CNC(=S)NCc2ccccc2)N2CCCC2)cc1 (centres undefined),10.3%,–
COc1ccc2[nH]c(C)c(CCN(Cc3cccs3)C(=S)Nc3ccccc3OC)c2c1,37.2%,–
Fc1cccc2sc(Nc3nnc(-c4ccco4)o3)nc12,–,6.28 µM (active)
Cc1ccc(NC(=S)NCCN(C2CCCCC2)C2CCCC2)cc1C,–,22.3 µM (active)
Cc1ccc(S(=O)(=O)NCc2ccncc2)c(C)c1C,–,3.97 µM (active)
O=C(/C=C/c1c(F)cccc1Cl)N1CCc2ccccc2C1,7.93%,–
CC(C)CC(=O)NS(=O)(=O)c1ccc(N)cc1,-12.3%,–

SMILES,"activity change, negative = inhibition",Potency
CCn1cc(C(=O)O)c(=O)c2cnc(N3CCN(C(=S)NC(=O)c4ccccc4)CC3)nc21,14.3%,–
COC(=O)c1ccc(Oc2cc(C)nc(-n3nc(C)cc3C)n2)cc1,–,7.91 µM (active)
Cc1cc(-c2ccccc2)nc(N2CCC(C(=O)NCc3ccccc3Cl)CC2)n1,11.3%,–
CCOC(=O)C(C(=O)OCC)C(C(=O)OCC)N1CCOCC1 (centres undefined),–,3.53 µM (active)
COCCC1CCCCN1C(=O)c1cc(COc2ccc(-n3cncn3)cc2)on1 (centres undefined),–,19.9 µM (active)
COCC1CCCCN1C(=O)c1cc(COc2ccc3ncccc3c2)on1 (centres undefined),–,7.05 µM (active)
CC(C)(C)c1ccc(-c2noc(CCC(=O)Nc3cccnc3)n2)cc1,–,1.99 µM (active)
Cn1c(=O)[nH]c(=O)c2c1nc(NCc1ccco1)n2Cc1ccccc1Cl,11.1%,–
COc1ccccc1CNC(=O)[C@@H](NC(=O)C1CCN(C(=O)[C@@H]2CCCN2C(=O)OC(C)(C)C)CC1)C(C)C,0.516%,–
O=C1NC2=C(C(=O)CCC2)C(c2ccccc2)N1 (centres undefined),4.06%,–
COc1ccc(CNC(=O)COC(=O)C2CC3C=CC2C3)cc1 (centres undefined),0.307%,–
Cc1cc(NC(=S)NC(=O)/C=C/c2ccc(S(=O)(=O)N3CCOCC3)cc2)ccc1Br,–,11.2 µM (active)
CCN(CC(=O)Nc1ccc2c(c1)CCC2)Cc1nc2ccccc2c(=O)[nH]1,–,15.8 µM (active)
COc1ccc(C(=O)Nc2nc3cc4c(cc3s2)OCCO4)c(OC)c1,–,0.223 µM (active)
COc1cc(C(=O)NC2CC(C)(C)Cc3c2cnn3-c2ccccc2)cc(OC)c1OC (centres undefined),-6.83%,–
Cc1cc(NC(=O)CN2CCOCC2)n(-c2nc3ccccc3s2)n1,–,12.5 µM (active)
CNC(=O)NC(=O)CSc1nc2cc(C(=O)OC)ccc2c(=O)n1-c1ccccc1,–,25 µM (active)
